# Results filed as inconclusive are left out. Calls of active or inactive are those of the source. The call rests on the fitted dose curve; in most records, active means well fitted curve in the direction sought with a large enough effect; inconclusive means small, poorly fitted or top-dose-only effect, or another doubt; inactive means no such curve, though single readings can be large; an effect the other way counts as inactive or inconclusive.
# Assay: qHTS assay to identify small molecule inhibitors of chordoma cells - UCH-2 (AID 1259356)
# Conditions: UCH-2 chordoma viability, CellTiter-Glo ATP luminescence, 48 h; series mostly up to 46.1 µM
row,Structure (SMILES),outcome
1,CCOc1ccc(C(=O)OCCN(CC)CC)cc1,inactive
2,CC(O)CCCCn1c(=O)c2c(ncn2C)n(C)c1=O (stereo unspecified),inactive
3,Cc1cccc(C)c1NC(=O)CC12CCCN1CCC2,inactive
4,O=C(c1ccccc1)C(O)c1ccccc1 (stereo unspecified),inactive
5,NS(=O)(=O)c1ccc(NC(=O)CCC(=O)O)cc1,inactive
6,CC[N+](CC)(CC(=O)Nc1c(C)cccc1C)Cc1ccccc1,inactive
7,C=CCOc1ccccc1OCC(O)CNC(C)C (stereo unspecified),inactive
8,C[N+]1(C)CCCC(OC(=O)C(O)(c2ccccc2)c2ccccc2)C1 (stereo unspecified),inactive
9,CCCCCCCCCCC(CO)CCCCCCCC (stereo unspecified),inactive
10,CC(=O)Nc1ccc(C(=O)O)cc1,inactive
11,COc1ccc(-c2cc(=O)c3c(O)cc(O[C@@H]4O[C@H](CO[C@@H]5O[C@@H](C)[C@H](O)[C@@H](O)[C@H]5O)[C@@H](O)[C@H](O)[C@H]4O)cc3o2)cc1O,inactive
12,Cc1c(I)c(=O)n(-c2ccccc2)n1C,inactive
13,OC[C@@H](O)[C@@H](O)[C@H](O)[C@H](O)CO,inactive
14,CC(C)(C)NCC(O)COc1cccc2c1CCC(=O)N2 (stereo unspecified),inactive
15,CN/C(=C\[N+](=O)[O-])NCCSCc1csc(CN(C)C)n1,inactive
16,CC(=O)NCc1c(I)c(NC(C)=O)c(I)c(C(=O)O)c1I,inactive
17,O=C(OOC(=O)c1ccccc1)c1ccccc1,inactive
18,O=C(O)CCCCC1CCSS1 (stereo unspecified),inactive
19,FC(F)(F)C(Cl)Br (stereo unspecified),inactive

row,Structure (SMILES),outcome
1,C[C@@H]1O[C@@H](OC[C@H]2O[C@@H](Oc3c(-c4ccc(O)c(O)c4)oc4cc(O)cc(O)c4c3=O)[C@H](O)[C@@H](O)[C@@H]2O)[C@H](O)[C@H](O)[C@H]1O,inactive
2,CC(=O)Nc1cccc(O)c1,inactive
3,O=C1C(c2[nH]c3ccccc3c2O)=Nc2ccccc21,inactive
4,NCC1CCC(C(=O)Oc2ccc(CCC(=O)O)cc2)CC1 (stereo unspecified),inactive
5,CCCCCCCCCCCCCCCCCCO,inactive
6,CC(C)=CCC[C@@](C)(O)[C@H]1CC=C(C)CC1,inactive
7,COc1ccccc1OC(=O)Oc1ccccc1OC,inactive
8,N[C@@H](Cc1ccc(O)cc1)C(=O)O,inactive
9,COC(=O)c1cccnc1,inactive
10,CC(CSC(=O)c1ccccc1)C(=O)N1C[C@@H](Sc2ccccc2)C[C@H]1C(=O)O (stereo partly specified),inactive
11,Cc1ccccc1N=Nc1ccc(N=Nc2c(O)ccc3ccccc23)c(C)c1,inactive
12,CN1C(C)(C)CCCC1(C)C,inactive
13,CN1CCCN=C1COC(=O)C(O)(c1ccccc1)C1CCCCC1 (stereo unspecified),inactive
14,Cc1ccsc1C(=CCCN1CCC[C@@H](C(=O)O)C1)c1sccc1C,inactive
15,CCc1nnc(NS(=O)(=O)c2ccc(N)cc2)s1,inactive
16,O=C(O)[C@@H]1[C@H]2C[C@H]3c4[nH]c5ccccc5c4CCN3C[C@@H]2CC[C@@H]1O,inactive
17,CCCCCCCC(=O)OCC(O)CO (stereo unspecified),inactive
18,O=C(O)c1ccc(OCCCOc2ccc(C(=O)O)cc2)cc1,inactive
19,NC(=O)NC1NC(=O)NC1=O (stereo unspecified),inactive

# Assay: P-glycoprotein substrates identified in KB-8-5-11 adenocarcinoma cell line, qHTS therapeutic library screen (AID 1346987); further: nearly all actives have a fitted effect of over 65% in size
# Conditions: KB-8-5-11 (P-gp overexpressing) viability, CellTiter-Glo, 72 h; series mostly up to 44.5 µM
# In short: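 KB-8-5-11: colchicine-selected sub-line of KB-3-1 over-expressing P-gp; assay medium lacked colchicine. 72 h drug exposure at 37 degree C, CellTiter-Glo.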
row,Structure (SMILES),outcome
1,CCOc1ccc(C(=O)OCCN(CC)CC)cc1,inactive
2,CC(O)CCCCn1c(=O)c2c(ncn2C)n(C)c1=O (stereo unspecified),inactive
3,Cc1cccc(C)c1NC(=O)CC12CCCN1CCC2,inactive
4,O=C(c1ccccc1)C(O)c1ccccc1 (stereo unspecified),inactive
5,NS(=O)(=O)c1ccc(NC(=O)CCC(=O)O)cc1,inactive
6,CC[N+](CC)(CC(=O)Nc1c(C)cccc1C)Cc1ccccc1,inactive
7,C=CCOc1ccccc1OCC(O)CNC(C)C (stereo unspecified),inactive
8,C[N+]1(C)CCCC(OC(=O)C(O)(c2ccccc2)c2ccccc2)C1 (stereo unspecified),inactive
9,CCCCCCCCCCC(CO)CCCCCCCC (stereo unspecified),inactive
10,CC(=O)Nc1ccc(C(=O)O)cc1,inactive
11,COc1ccc(-c2cc(=O)c3c(O)cc(O[C@@H]4O[C@H](CO[C@@H]5O[C@@H](C)[C@H](O)[C@@H](O)[C@H]5O)[C@@H](O)[C@H](O)[C@H]4O)cc3o2)cc1O,inactive
12,Cc1c(I)c(=O)n(-c2ccccc2)n1C,inactive
13,OC[C@@H](O)[C@@H](O)[C@H](O)[C@H](O)CO,inactive
14,CC(C)(C)NCC(O)COc1cccc2c1CCC(=O)N2 (stereo unspecified),inactive
15,CN/C(=C\[N+](=O)[O-])NCCSCc1csc(CN(C)C)n1,inactive
16,CC(=O)NCc1c(I)c(NC(C)=O)c(I)c(C(=O)O)c1I,inactive
17,O=C(OOC(=O)c1ccccc1)c1ccccc1,inactive
18,O=C(O)CCCCC1CCSS1 (stereo unspecified),inactive
19,FC(F)(F)C(Cl)Br (stereo unspecified),inactive

row,Structure (SMILES),outcome
1,C[C@@H]1O[C@@H](OC[C@H]2O[C@@H](Oc3c(-c4ccc(O)c(O)c4)oc4cc(O)cc(O)c4c3=O)[C@H](O)[C@@H](O)[C@@H]2O)[C@H](O)[C@H](O)[C@H]1O,inactive
2,CC(=O)Nc1cccc(O)c1,inactive
3,O=C1C(c2[nH]c3ccccc3c2O)=Nc2ccccc21,inactive
4,NCC1CCC(C(=O)Oc2ccc(CCC(=O)O)cc2)CC1 (stereo unspecified),inactive
5,CCCCCCCCCCCCCCCCCCO,inactive
6,CC(C)=CCC[C@@](C)(O)[C@H]1CC=C(C)CC1,inactive
7,COc1ccccc1OC(=O)Oc1ccccc1OC,inactive
8,N[C@@H](Cc1ccc(O)cc1)C(=O)O,inactive
9,COC(=O)c1cccnc1,inactive
10,CC(CSC(=O)c1ccccc1)C(=O)N1C[C@@H](Sc2ccccc2)C[C@H]1C(=O)O (stereo partly specified),inactive
11,Cc1ccccc1N=Nc1ccc(N=Nc2c(O)ccc3ccccc23)c(C)c1,inactive
12,CN1C(C)(C)CCCC1(C)C,inactive
13,CN1CCCN=C1COC(=O)C(O)(c1ccccc1)C1CCCCC1 (stereo unspecified),inactive
14,Cc1ccsc1C(=CCCN1CCC[C@@H](C(=O)O)C1)c1sccc1C,inactive
15,CCc1nnc(NS(=O)(=O)c2ccc(N)cc2)s1,inactive
16,O=C(O)[C@@H]1[C@H]2C[C@H]3c4[nH]c5ccccc5c4CCN3C[C@@H]2CC[C@@H]1O,inactive
17,CCCCCCCC(=O)OCC(O)CO (stereo unspecified),inactive
18,O=C(O)c1ccc(OCCCOc2ccc(C(=O)O)cc2)cc1,inactive
19,NC(=O)NC1NC(=O)NC1=O (stereo unspecified),inactive
